A short description of experiment [1]: binders of probe aFSTL3 on microarray, primary screen, stem cell growth factor project, biochemical, small-molecule microarray, fluorescence 635/667 (AID 1064).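 Note: measures binding of the biotinylated anti-FSTL3 antibody to printed compounds.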 To be noted: higher = more signal.
Experiment [2] is described as follows: binders from COS7 lysate, DM2A8 probe, primary screen, torsin A project, cell lysate, small-molecule microarray, fluorescence 635/667 (AID 1065). To be noted: higher = more signal, COS7 lysate expressing mutant human TOR1A.
Experiment [3] is described as follows: binders of probe aFGF2 on microarray, primary screen, stem cell growth factor project, biochemical, small-molecule microarray, fluorescence 635/667 (AID 1067).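 Note: measures binding of biotinylated aFGF2 protein to printed compounds on slides; z-score merges feature fluorescence and signal-to-noise across triplicate slides.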 The settings on record: higher = more signal.
Experiment [4] in a line: binders of probe aFGF10 on microarray, primary screen, stem cell growth factor project, biochemical, small-molecule microarray, fluorescence 635/667 (AID 1071).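 Note: score merges 667 nm spot intensity and signal to noise from triplicate slides.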 To be noted: higher = more signal.
For experiment [5], the target named is Neurogenic locus notch homolog protein 2 (Homo sapiens) (UniProt Q04721). The experiment can be described thus: Notch2 binders on small-molecule microarrays, primary screen, biochemical, small-molecule microarray, 635 nm fluorescence, stem cell growth factors (AID 1073). The settings on record: Notch2 binding, higher = more signal.
The target of experiment [6] is Pro-neuregulin-1, membrane-bound isoform (Homo sapiens) (UniProt Q02297). Nature of the experiment: NRG1 binders on small-molecule microarrays, primary screen, psychiatric disease protein project, biochemical, small-molecule microarray, fluorescence 635/667 (AID 1075).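 Note: score combines 667 nm spot fluorescence with signal to noise.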 To be noted: NRG1 binding, 635 nm fluorescence, higher = more signal.
For experiment [7], the system named is Neuregulin-1 EGF-like domain. Nature of the experiment: binders of neuregulin-1 EGF-like domain, primary screen, biochemical, small-molecule microarray, 635 nm fluorescence (AID 1081).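 Note: binding of the protein to compounds printed on small-molecule microarray slides.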 The settings on record: small-molecule microarray binding, higher = more signal.
Experiment [8] in a line: FRG1 promoter luciferase signal modulators, primary screen, FRG1 inhibition for FSHD, cell-based, C2C12 myotubes, firefly/Renilla luciferase, luminescence (AID 1084). The settings on record: higher = more signal, called active from +8 up or from −8 down.
A short description of experiment [9]: binders of probe aFST on microarray, primary screen, stem cell growth factor project, biochemical, small-molecule microarray, fluorescence 635/667 (AID 1086).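 Note: score merges 667 nm fluorescence with signal-to-noise of each printed compound spot.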 To be noted: higher = more signal.
Experiment [10] can be described thus: binders of probe aHhip on microarray, primary screen, stem cell growth factor project, biochemical, small-molecule microarray, fluorescence 635/667 (AID 1087).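 Note: score merges spot fluorescence at 667nm with spot signal to noise ratio.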 The settings on record: higher = more signal.
The subject of experiment [11] is PRMT1 (protein arginine N-methyltransferase 1). The experiment can be described thus: PRMT1 binders on small-molecule microarrays, primary screen, biochemical, small-molecule microarray, 635 nm fluorescence (AID 1088).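 Note: binding of Prmt1 protein to compounds spotted on small-molecule microarray slides.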 The settings on record: small-molecule microarray binding, higher = more signal.
Experiment [12] is described as follows: yeast growth modulation, basal conditions, primary screen, YJM789 clinical isolate, OD600, 24 h (AID 1089).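 Note: growth of clinical yeast isolate S. cerevisiae YJM 789 seeded 1000 cells per well; test concentration not given here.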 The settings on record: S. cerevisiae YJM789 growth, higher = more signal, called active from +8 up or from −8 down.
Experiment [13] can be described thus: fission yeast growth modulation, primary screen, strain 972, OD600, 24 h, no modulator (AID 1090).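 Note: basal condition with compound alone and no growth modifier present; test concentration not given here.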 The settings on record: S. pombe 972 growth, higher = more signal, called active from +8 up or from −8 down.
The nature of experiment [14]: S. cerevisiae growth modulation with rapamycin, primary screen, strain BY4716, OD600, 96 h (AID 1091). Note: test concentration not given here. To be noted: higher = more signal, called active from +8 up or from −8 down.
Experiment [15] concerns the target Torsin-1A-interacting protein 2 (Homo sapiens) (UniProt Q8NFQ8). The experiment can be described thus: LULL1 binders on small-molecule microarray, primary screen, cell lysate, human LULL1 lysate, 635/667 nm fluorescence (AID 1092).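 Note: score merges per-feature 667 nm fluorescence with signal-to-noise.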 To be noted: hLULL1 lysate binding, 635 nm fluorescence, higher = more signal.
A short description of experiment [16]: E. coli growth modulation, two-sided OD650, primary screen, E. coli filamentation project, strain DRC41, 24 h (AID 1093).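 Note: MC1000 strain lacking acrAB efflux and sulA so SOS filamentation is blocked; test concentration not given here.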 To be noted: OD650, 24 h, higher = more signal, called active from +8 up or from −8 down.
The nature of experiment [17]: small-molecule microarray binders of probe aLefty2, primary screen, biochemical, biotinylated probe, 635/667 nm fluorescence (AID 1094).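 Note: score merges spot fluorescence near 667 nm with spot signal-to-noise ratio.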 The settings on record: higher = more signal.
Experiment [18] relates to Noggin (protein binding on small-molecule microarray). The experiment can be described thus: Noggin binders on small-molecule microarray, primary screen, biochemical, 635/667 nm fluorescence (AID 1095).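 Note: score merges 667 nm feature fluorescence with signal to noise over triplicate slides.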 The settings on record: 635 nm fluorescence, higher = more signal.
Experiment [19] addresses Neurogenic locus notch homolog protein 3 (Homo sapiens) (UniProt Q9UM47). The experiment can be described thus: NOTCH3 binders on small-molecule microarray, primary screen, biochemical, 635/667 nm fluorescence (AID 1096). The settings on record: NOTCH3 binding, 635 nm fluorescence, higher = more signal.
The nature of experiment [20]: small-molecule microarray binders of probe aEGFR, primary screen, biochemical, biotinylated probe, 635/667 nm fluorescence (AID 1097).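 Note: probe is a biotinylated anti-EGFR antibody binding compounds printed on slides; score combines fluorescence near 667 nm and signal to noise of each spot.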 The settings on record: higher = more signal.

Calls of active or inactive are those of the source.

Chain of Pro-neuregulin-1, membrane-bound isoform (Homo sapiens) (Q02297 whole entry, looked up, the tested form may be a part, canonical isoform): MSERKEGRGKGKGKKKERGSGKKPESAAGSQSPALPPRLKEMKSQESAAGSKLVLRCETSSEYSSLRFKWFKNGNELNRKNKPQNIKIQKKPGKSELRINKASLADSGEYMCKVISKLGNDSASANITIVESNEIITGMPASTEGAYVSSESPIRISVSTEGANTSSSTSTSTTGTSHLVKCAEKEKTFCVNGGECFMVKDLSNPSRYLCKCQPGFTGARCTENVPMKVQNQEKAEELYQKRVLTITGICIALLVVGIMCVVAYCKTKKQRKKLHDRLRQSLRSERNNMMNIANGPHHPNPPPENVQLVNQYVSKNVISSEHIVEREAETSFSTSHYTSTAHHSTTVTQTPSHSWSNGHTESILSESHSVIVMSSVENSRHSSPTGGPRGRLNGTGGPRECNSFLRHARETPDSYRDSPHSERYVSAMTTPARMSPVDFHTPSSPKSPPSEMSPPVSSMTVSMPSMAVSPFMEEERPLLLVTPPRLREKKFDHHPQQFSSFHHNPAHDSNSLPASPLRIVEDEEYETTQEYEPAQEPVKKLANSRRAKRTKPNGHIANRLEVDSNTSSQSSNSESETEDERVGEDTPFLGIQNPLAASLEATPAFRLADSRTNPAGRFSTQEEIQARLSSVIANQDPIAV
Chain of Neurogenic locus notch homolog protein 3 (Homo sapiens) (Q9UM47 whole entry, looked up): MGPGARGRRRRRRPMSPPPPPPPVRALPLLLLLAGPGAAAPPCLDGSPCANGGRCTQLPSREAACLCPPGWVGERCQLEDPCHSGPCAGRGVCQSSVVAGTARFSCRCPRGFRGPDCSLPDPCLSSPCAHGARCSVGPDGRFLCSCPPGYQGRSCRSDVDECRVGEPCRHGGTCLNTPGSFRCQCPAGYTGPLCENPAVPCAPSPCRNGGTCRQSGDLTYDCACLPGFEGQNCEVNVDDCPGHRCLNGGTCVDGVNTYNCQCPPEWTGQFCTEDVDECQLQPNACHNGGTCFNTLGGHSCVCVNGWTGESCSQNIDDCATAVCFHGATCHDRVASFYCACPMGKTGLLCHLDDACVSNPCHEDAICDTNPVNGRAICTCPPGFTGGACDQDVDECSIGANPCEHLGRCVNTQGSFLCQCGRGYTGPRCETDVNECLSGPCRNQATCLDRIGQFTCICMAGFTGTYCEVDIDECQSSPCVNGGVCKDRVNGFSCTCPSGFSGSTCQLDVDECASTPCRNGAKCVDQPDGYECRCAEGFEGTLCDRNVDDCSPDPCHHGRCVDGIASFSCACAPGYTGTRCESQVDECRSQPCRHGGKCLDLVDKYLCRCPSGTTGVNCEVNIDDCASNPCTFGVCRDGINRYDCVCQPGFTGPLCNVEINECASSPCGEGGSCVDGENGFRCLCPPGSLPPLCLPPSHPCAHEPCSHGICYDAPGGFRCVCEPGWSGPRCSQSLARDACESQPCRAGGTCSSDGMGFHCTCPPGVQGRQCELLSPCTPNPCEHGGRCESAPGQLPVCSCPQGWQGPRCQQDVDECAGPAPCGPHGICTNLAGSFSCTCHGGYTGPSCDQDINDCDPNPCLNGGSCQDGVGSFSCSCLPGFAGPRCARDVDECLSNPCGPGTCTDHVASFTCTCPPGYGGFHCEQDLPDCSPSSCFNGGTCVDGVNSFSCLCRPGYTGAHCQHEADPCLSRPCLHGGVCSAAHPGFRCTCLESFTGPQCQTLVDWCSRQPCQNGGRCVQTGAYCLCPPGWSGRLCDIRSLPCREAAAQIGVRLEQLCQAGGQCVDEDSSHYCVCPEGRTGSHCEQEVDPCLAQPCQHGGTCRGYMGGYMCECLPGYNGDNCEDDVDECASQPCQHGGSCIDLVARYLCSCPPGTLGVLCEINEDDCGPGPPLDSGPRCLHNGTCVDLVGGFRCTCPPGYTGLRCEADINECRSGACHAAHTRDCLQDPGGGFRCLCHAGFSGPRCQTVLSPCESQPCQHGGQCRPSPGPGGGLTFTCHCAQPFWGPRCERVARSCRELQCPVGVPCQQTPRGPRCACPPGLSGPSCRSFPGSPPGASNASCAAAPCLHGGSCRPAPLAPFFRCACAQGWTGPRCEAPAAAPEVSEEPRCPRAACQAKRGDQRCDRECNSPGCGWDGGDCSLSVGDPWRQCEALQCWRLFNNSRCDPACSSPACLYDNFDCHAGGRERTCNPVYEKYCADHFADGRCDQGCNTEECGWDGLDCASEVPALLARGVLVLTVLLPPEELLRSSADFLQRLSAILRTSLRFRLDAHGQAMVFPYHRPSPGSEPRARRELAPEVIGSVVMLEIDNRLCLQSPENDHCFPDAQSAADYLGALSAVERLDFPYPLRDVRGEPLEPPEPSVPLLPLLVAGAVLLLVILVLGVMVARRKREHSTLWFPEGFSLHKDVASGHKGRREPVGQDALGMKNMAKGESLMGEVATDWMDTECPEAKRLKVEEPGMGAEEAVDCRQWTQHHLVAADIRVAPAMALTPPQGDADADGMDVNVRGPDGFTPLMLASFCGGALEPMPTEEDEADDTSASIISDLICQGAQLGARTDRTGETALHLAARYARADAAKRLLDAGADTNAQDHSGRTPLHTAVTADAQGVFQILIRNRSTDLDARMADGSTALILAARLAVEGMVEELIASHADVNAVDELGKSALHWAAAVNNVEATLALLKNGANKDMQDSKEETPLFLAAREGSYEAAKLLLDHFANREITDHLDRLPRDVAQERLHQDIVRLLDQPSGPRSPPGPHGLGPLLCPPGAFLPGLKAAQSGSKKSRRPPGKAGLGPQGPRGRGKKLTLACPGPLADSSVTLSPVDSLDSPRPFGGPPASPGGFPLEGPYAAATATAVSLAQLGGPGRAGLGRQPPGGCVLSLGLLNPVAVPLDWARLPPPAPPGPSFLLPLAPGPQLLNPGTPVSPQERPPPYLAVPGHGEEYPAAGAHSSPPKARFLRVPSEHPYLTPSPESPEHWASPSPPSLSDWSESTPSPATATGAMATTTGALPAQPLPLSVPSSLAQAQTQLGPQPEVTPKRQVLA
Chain of Torsin-1A-interacting protein 2 (Homo sapiens) (Q8NFQ8 whole entry, looked up): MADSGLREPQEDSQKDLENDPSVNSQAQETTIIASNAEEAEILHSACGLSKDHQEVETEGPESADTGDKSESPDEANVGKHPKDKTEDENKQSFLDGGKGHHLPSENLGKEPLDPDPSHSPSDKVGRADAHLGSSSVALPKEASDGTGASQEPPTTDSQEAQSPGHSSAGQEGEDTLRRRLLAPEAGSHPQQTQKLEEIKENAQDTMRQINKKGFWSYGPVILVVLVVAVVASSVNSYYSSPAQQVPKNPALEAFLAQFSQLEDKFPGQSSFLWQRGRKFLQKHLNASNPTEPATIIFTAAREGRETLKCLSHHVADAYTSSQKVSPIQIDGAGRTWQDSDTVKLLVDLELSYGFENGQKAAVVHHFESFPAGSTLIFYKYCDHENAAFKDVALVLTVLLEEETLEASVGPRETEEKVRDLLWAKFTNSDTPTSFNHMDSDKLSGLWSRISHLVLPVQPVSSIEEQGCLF

`CN(C)C(=O)[C@]1(Cc2ccccc2N=[N+]=[N-])N=C(c2ccc(OCCCO)cc2)O[C@@H]1c1ccccc1CN=[N+]=[N-]`: the composite z-score is -0.144 in experiment [1]; 0.937 in experiment [2]; 0.122 in experiment [3]; 0.794 in experiment [4]; 1.51 in [5]; 1.8 in experiment [6]. In addition, the composite z-score in [7] is 1.19; in experiment [9], 0.745; in experiment [10], -0.0994; in experiment [11], 1.5; in experiment [15], 3.51; in experiment [17], 0.0262. The composite z-score was 0.821 in experiment [18], 1.02 in [19] and -0.0509 in [20]. For the same compound, the z-score in experiment [8] was 0.643 (inactive); in experiment [12], -2.13 (inactive); in experiment [13], -0.393 (inactive); in [14] it was 0.545 (inactive); in experiment [16], 0.35 (inactive).
In the case of `COc1ccc([Si](C)(C)[C@@H]2[C@@H](CCO)O[C@]3(C(=O)N(Cc4ccccc4)c4ccc(N5C(=O)COc6ccccc65)cc43)[C@H]2C)cc1`, the composite z-score in [1] is -0.169; in experiment [2] it was 0.217; in experiment [3], -0.0973; in [4], 0.2; in [5], 0.128; in [6], 0.666. The composite z-score in experiment [7] was 1.05; in experiment [9], 0.17; in experiment [10], -0.0994; in [11], 1.39; in experiment [15], 1.74; in experiment [17], -0.0511. Besides, the composite z-score was 1.09 in experiment [18], 0.624 in [19] and -0.187 in [20]. For the same compound, the z-score was -0.409 (inactive) in [8]; 1.56 (inactive) in [12]; 0.504 (inactive) in experiment [13]; 9.67 (active) in experiment [14]; 2.61 (inactive) in [16].
As for `CCOC(=O)C[C@H]1[C@H](OC(=O)Cc2ccc3c(c2)OCO3)[C@@H](NC(=O)c2ccccc2)c2cc(OCCCO)ccc2N1C(=O)c1ccccc1`, the composite z-score in experiment [1] is -0.23; in [2], 0.122; in experiment [3], -0.0687; in experiment [4], 0.346; in [5], 0.228; in experiment [6], -0.109. In addition, the composite z-score was 0.895 in [7]; 0.0452 in [9]; -0.0237 in experiment [10]; 0.267 in [11]; 1.27 in [15]; -0.166 in experiment [17]. The composite z-score in experiment [18] is 0.53; in [19], 0.713; in [20], -0.125. For the same compound, the z-score was -1.73 (inactive) in experiment [8]; -0.0172 (inactive) in [12]; -0.462 (inactive) in experiment [13]; 0.205 (inactive) in experiment [14]; 1.48 (inactive) in [16].
As to `O=C1N(Cc2ccccc2)c2ccccc2[C@H]2OC(c3ccc(OCCCO)cc3)=N[C@@]12CCS(=O)(=O)c1ccccc1`, the composite z-score in [1] is 0.149; in [2], 0.527; in [3] it was 0.11; in experiment [4] it was 0.951; in experiment [5] it was 0.931; in [6], 1.76. Further, the composite z-score in experiment [7] is 1.28; in experiment [9], 0.574; in experiment [10] it was 0.167; in experiment [11], 1.54; in experiment [15], 3.36; in experiment [17], 0.0137. In addition, the composite z-score in experiment [18] was 1.75; in experiment [19], 1.08; in experiment [20] it was -0.0531. Also, the z-score was -1.25 (inactive) in [8]; 1.19 (inactive) in experiment [12]; 0.485 (inactive) in experiment [13]; 8.14 (active) in [14]; -0.81 (inactive) in experiment [16].
`O=C1NC(=O)C2C1C=CC(C(O)CCc1ccccc1)N2Nc1ccccn1` (stereo not given): the composite z-score in experiment [1] is 0.313; in [2], 0.478; in experiment [3] it was -0.0881; in experiment [4] it was 0.0386; in experiment [5], 1.07; in [6] it was 1.19. The composite z-score was 0.83 in experiment [7]; 0.172 in [9]; -0.407 in [10]; 0.509 in experiment [11]; 1.51 in experiment [15]; -0.0719 in experiment [17]. Moreover, the composite z-score in [18] was 0.103; in experiment [19] it was 0.312; in experiment [20], -0.0659. Further, the z-score in experiment [8] was -0.338 (inactive); in experiment [12] it was -0.974 (inactive); in experiment [13], 1.51 (inactive); in experiment [14], -0.312 (inactive); in experiment [16] it was -0.581 (inactive).

The record behind these values is PubChem BioAssay.
